In PubChem BioAssay:
Results filed as inconclusive are left out. Activity calls are given as the source filed them.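 The calls were made as follows, unless noted: active = viability at or below 30% in both replicate assays; inconclusive = viability at or below 30% in just one of the two assays; inactive = the rest.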

Tests used:
[1] = Her2 expression decrease, cell viability multiplex – SKBR3 breast tumor cells, AlphaScreen, ATP viability, primary screen (AID 461;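 active = Her2 level under about 52% in both replicate screens, with viability over 70% of control, limit read from the data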;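 as to Her2 level: lower value means less Her2 protein in the cells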;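 as to viability: percent of carrier control wells set as 100% viability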); conditions: SKBR3 Her2 protein level, 18-24 h, measured here: SKBR3 viability, ATP luminescence, at 10 µM
[2] = molecular target: Receptor tyrosine-protein kinase erbB-2 (Homo sapiens) (UniProt P04626); assay: as above; conditions: 18-24 h, at 10 µM, stronger effect = lower value
[3] = reduced viability of SK-BR-3 breast cancer cells – cell-based, 24 h, human, pilot screen (AID 572;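 active = viability at or below 10% of carrier control in both of two separate runs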;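 also: compound exposure lasted between 18 and 24 h rather than exactly 24 h; 100% = carrier-treated control wells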); conditions: SK-BR-3 viability, CellTiter-Glo luminescence, at 10 µM, stronger effect = lower value
[4] = HUVEC growth inhibition – cell-based, human, primary screen (AID 575); conditions: HUVEC proliferation, CellTiter-Glo luminescence, 72 h; at 10 µM; stronger effect = lower value;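 also: 100% = median of untreated cell wells with 0.1% DMSO on each plate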
[5] = MRP1 drug-resistance reversers in H69AR cells – cell-based, doxorubicin co-treatment, pilot screen (AID 601;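 active = viability loss from added drug above about 55%, and viability with drug at most 40%, in both replicates, limit read from the data, passing the limit was not always enough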); conditions: CellTiter-Glo, 72 h, at 10 µM; for differential viability (reversal): stronger effect = higher value
[6] = H69AR cell proliferation blockers – human, duplicate replicates, primary screen (AID 580;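 active = viability at or under a set limit in both replicates, limit being median viability minus 3 SD, cut at about 48% in these data, passing the limit was not always enough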;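 also: 100% = mean luminescence of untreated wells and 0% = no signal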); conditions: H69AR lung tumor cells viability, ATP luminescence, 72 h; at 10 µM; stronger effect = lower value
[7] = yeast transport mutant growth inhibition pilot in 384-well plates, post-Golgi transport modulator project (AID 636; in the data active = inhibition above about 31%); conditions: absorbance 615 nm, about 18 h, stronger effect = higher value
[8] = growth suppression of yeast trafficking mutant, preliminary HTS, modulators of trafficking downstream of Golgi apparatus project, 1536-format plate, OD 615 nm (AID 637; in the data active = inhibition above about 30%); conditions: yeast transport mutant growth, absorbance 615 nm, 18 h; stronger effect = higher value
[9] = S. cerevisiae growth inhibition in permissive medium (OD615), pilot counter-assay for S. cerevisiae lifespan shortening project, permissive growth control (AID 705;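 active = growth inhibition above 25% in both replicates, a cutoff set 3 SD above the mean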); conditions: OD615, 24 h, at 10 µM, stronger effect = higher value
[10] = S. cerevisiae growth inhibition in restrictive medium, OD615, pilot screen, restrictive growth control, yeast lifespan reduction project (AID 706;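 active = growth inhibition above a set limit, 3 SD over mean compound inhibition, in both replicates, cut at about 43% in these data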;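 also: modified DeaD lifespan yeast strain shifted to restrictive glucose medium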); conditions: OD615, 48 h, at 10 µM, stronger effect = higher value
[11] = doxorubicin toxicity protection in MRP-1 cells – H69AR cells, CellTiter-Glo, duplicate, MRP-1 activator project, pilot screen (AID 807;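 active = viability increase at or above a cutoff of the median across tested compounds plus 3 SD, cut at about 8.5% in these data, passing the limit was not always enough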;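 also: compound pretreatment 18-22 h then 72 h combined with doxorubicin; 0% = doxorubicin alone and 100% = vehicle without doxorubicin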); conditions: H69AR viability with doxorubicin, CellTiter-Glo luminescence; at 10 µM; stronger effect = higher value
[12] = viability of PTEN-null HCT116 cells – cell-based, HCT116 clonal line, CellTiter-Glo, pilot screen (AID 824;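 active = viability at or below 27.92% in each of two runs, the all-compound median minus 4 SD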;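 also: 0% = 20 µM Hyamine control and 100% = vehicle cell control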); conditions: HCT116 PTEN-deleted viability, 60 h, at 10 µM, stronger effect = lower value
[13] = RAM pathway blockade in budding yeast – dse1pr::URA3 reporter, 5-FOA selection, pilot screen (AID 869;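 active = inhibition over a set limit, the all-compound mean plus 3 SD, in both replicate runs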;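 also: 0% = DMSO wells with no growth and 100% = 10 µM 1-NA-PP1 with full growth; RAM network block rescues cells from 5-FOA so hits raise OD615 growth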); conditions: S. cerevisiae dse1pr::URA3 5-FOA growth, OD615, 2 d; at 10 µM; stronger effect = higher value; strain carries analog-sensitive mutant Cbk1 kinase
[14] = viability of HCT116 without oncogenic beta-catenin – human colon tumor cells, pilot screen (AID 823;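 active = cell viability at or below a set limit in both duplicate runs, the limit being the all-compound median minus 4 SD, cut at about 23% in these data, passing the limit was not always enough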;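 also: 0% = wells killed by 20 µM Hyamine and 100% = untreated DMSO cell wells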); conditions: HCT116 beta-catenin knockout viability, CellTiter-Glo, 60 h; at 10 µM; stronger effect = lower value
[15] = H69AR cells + 2 uM doxorubicin, measured here: viability with 2 uM doxorubicin, stronger effect = lower value
[16] = H69AR cells, compound alone cytotoxicity

Receptor tyrosine-protein kinase erbB-2 (Homo sapiens), sequence (P04626 whole entry, looked up): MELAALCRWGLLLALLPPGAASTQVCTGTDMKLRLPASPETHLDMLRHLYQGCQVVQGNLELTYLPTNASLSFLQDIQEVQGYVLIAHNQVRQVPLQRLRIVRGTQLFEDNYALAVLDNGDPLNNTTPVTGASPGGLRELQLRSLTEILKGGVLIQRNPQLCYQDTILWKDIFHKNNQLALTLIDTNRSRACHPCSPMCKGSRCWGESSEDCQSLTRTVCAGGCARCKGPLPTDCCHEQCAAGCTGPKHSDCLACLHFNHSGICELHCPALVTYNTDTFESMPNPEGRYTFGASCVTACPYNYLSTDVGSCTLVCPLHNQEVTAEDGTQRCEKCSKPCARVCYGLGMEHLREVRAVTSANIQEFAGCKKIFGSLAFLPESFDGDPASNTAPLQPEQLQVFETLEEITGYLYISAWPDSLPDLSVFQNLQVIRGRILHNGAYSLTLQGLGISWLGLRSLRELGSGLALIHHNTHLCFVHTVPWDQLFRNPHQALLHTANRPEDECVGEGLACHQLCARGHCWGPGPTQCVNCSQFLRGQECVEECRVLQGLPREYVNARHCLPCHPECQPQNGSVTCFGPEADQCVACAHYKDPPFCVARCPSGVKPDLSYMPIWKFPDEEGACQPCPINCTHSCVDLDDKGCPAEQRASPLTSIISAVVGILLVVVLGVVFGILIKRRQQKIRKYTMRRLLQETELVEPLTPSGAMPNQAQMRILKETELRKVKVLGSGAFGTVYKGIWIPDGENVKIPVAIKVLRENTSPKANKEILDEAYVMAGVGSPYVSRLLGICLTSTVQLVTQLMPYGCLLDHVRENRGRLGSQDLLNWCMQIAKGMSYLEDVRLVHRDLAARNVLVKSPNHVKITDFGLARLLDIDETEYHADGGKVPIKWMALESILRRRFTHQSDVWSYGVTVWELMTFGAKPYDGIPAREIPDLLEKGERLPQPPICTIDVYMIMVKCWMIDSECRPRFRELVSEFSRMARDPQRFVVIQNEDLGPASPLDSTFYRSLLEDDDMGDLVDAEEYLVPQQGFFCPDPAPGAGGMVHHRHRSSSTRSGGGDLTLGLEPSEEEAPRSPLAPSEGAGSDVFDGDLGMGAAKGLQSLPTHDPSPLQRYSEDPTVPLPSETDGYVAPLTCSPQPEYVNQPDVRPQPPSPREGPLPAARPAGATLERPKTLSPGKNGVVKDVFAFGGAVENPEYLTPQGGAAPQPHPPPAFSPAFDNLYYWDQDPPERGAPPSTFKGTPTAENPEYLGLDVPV

CC(=O)O[C@]1(C(C)=O)CC[C@H]2[C@@H]3C[C@H](C)C4=CC(=O)CC[C@]4(C)[C@H]3CC[C@@]21C
153%: viability [1]
inactive: Her2 level [2] 65% | viability [3] 153% | viability [4] 83.3% | differential viability (reversal) ([5]; H69AR cells + 2 uM doxorubicin) -5.03%
6.83%: viability [5, 15]
1.8%: viability [5, 16]

C=CCSc1nnc2n(-c3ccccc3OC)c(=O)c3c4c(sc3n12)CCC4
inactive: Her2 level [2] 100% | viability [3] 83.5% | viability [4] 79.9% | viability [6] 89.1% | inhibition [7] -0.67% | inhibition [8] -0.95%
83.5%: viability [1]

COc1ccc(OC)c(NC(=O)CCNS(=O)(=O)c2cccs2)c1
94.2%: viability [5, 15]
95%: viability [1]
inactive: Her2 level [2] 103% | viability [3] 95% | viability [4] 92.4% | viability [6] 99.8% | differential viability (reversal) ([5]; H69AR cells + 2 uM doxorubicin) 5.6% | inhibition [7] -3.6% | inhibition [8] 23.3% | growth inhibition [9] -2.31% | growth inhibition [10] 13.9% | viability increase [11] -2.82% | viability [12] 96.1% | inhibition [13] 2.21%
99.8%: viability [5, 16]

C=CCn1c(SCC(=O)Nc2cccc(OC)c2)nnc1-c1cccnc1
inactive: Her2 level [2] 95% | viability [3] 92.5% | viability [4] 87.2% | viability [6] 95.4% | differential viability (reversal) ([5]; H69AR cells + 2 uM doxorubicin) 7.9% | inhibition [7] -6.4% | inhibition [8] 3.33% | growth inhibition [9] -11.3% | growth inhibition [10] -8.35% | viability increase [11] -2.95% | viability [14] 99.6% | viability [12] 96.8% | inhibition [13] 0.365%
95.4%: viability [5, 16]
92.5%: viability [1]
87.5%: viability [5, 15]

COc1ccc(-c2nc(CS(=O)CC(=O)N3CCCC3)c(C)o2)cc1 (stereo unspecified)
81.8%: viability [5, 15]
92.5%: viability [1]
83.9%: viability [5, 16]
inactive: Her2 level [2] 91% | viability [3] 92.5% | viability [4] 80.8% | viability [6] 83.9% | differential viability (reversal) ([5]; H69AR cells + 2 uM doxorubicin) 2.07% | inhibition [7] -2.67% | inhibition [8] 3.77% | growth inhibition [9] -4.09% | growth inhibition [10] 5.46% | viability increase [11] -2.14% | viability [14] 91.8% | viability [12] 90.7% | inhibition [13] 2.27%

C=CCN1C(=O)/C(=C2/Sc3ccccc3N2C)SC1=Nc1c(C)n[nH]c1C
107%: viability [1]
inactive: Her2 level [2] 86.5% | viability [3] 107% | viability [4] 85% | viability [6] 75.5% | inhibition [7] -5.2% | inhibition [8] 0.48%

Cc1ccc(Cn2nnc3c(=O)[nH]c(C4CCN(S(=O)(=O)c5ccc(F)cc5)CC4)nc32)cc1
inactive: Her2 level [2] 106% | viability [3] 90.5% | viability [4] 76.4% | viability [6] 86.2% | inhibition [7] -1.73% | inhibition [8] -5.16%
90.5%: viability [1]

OC(CN1CCN(c2ccccc2)CC1)c1ccc2c(c1)CCN2 (stereo unspecified)
69.5%: viability [5, 16]
87.5%: viability [1]
inactive: Her2 level [2] 110% | viability [3] 87.5% | viability [4] 95.3% | viability [6] 69.5% | differential viability (reversal) ([5]; H69AR cells + 2 uM doxorubicin) -26% | inhibition [7] -2.4% | inhibition [8] 3.33% | growth inhibition [9] -10.4% | growth inhibition [10] -5.32% | viability increase [11] -6.11% | viability [14] 83.9% | viability [12] 84.4% | inhibition [13] 0.78%
95.5%: viability [5, 15]

CCOC(=O)c1sc(NC(=O)CSc2nnc(-c3ccco3)n2CC)c(C(=O)OCC)c1C
inactive: Her2 level [2] 71% | viability [3] 101% | viability [4] 77.5% | viability [6] 74.2% | inhibition [7] -0.66% | inhibition [8] -0.32%
101%: viability [1]

Cc1cccc(OCC(=O)N2CCC(c3ccccc3)C2)c1 (stereo unspecified)
90.9%: viability [5, 15]
inactive: Her2 level [2] 112% | viability [3] 104% | viability [4] 98% | viability [6] 92.8% | differential viability (reversal) ([5]; H69AR cells + 2 uM doxorubicin) 1.84% | inhibition [7] -4.05% | inhibition [8] -1.83% | growth inhibition [9] -17.9% | growth inhibition [10] -6.05% | viability increase [11] -0.58% | viability [14] 83% | viability [12] 83.7% | inhibition [13] 0.225%
92.8%: viability [5, 16]
104%: viability [1]

CC(C)COC(=O)C1C2C=CC3(CN(C(C)c4ccc(Br)cc4)C(=O)C13)O2 (stereo unspecified)
inactive: Her2 level [2] 100% | viability [3] 114% | viability [4] 101% | viability [6] 94.9% | differential viability (reversal) ([5]; H69AR cells + 2 uM doxorubicin) 11.3% | inhibition [7] -6.53% | inhibition [8] -5.74% | growth inhibition [9] -9.09% | growth inhibition [10] 5.3% | viability increase [11] -2.82% | viability [14] 98.3% | viability [12] 95.8% | inhibition [13] 0.915%
114%: viability [1]
94.9%: viability [5, 16]
83.6%: viability [5, 15]

O=C(Oc1cc2oc(=O)c3c(c2cc1Cl)CCCC3)c1ccco1
82%: viability [1]
80.2%: viability [5, 16]
inactive: Her2 level [2] 87% | viability [3] 82% | viability [4] 89.6% | viability [6] 80.2% | differential viability (reversal) ([5]; H69AR cells + 2 uM doxorubicin) -13.1% | inhibition [7] 1.28% | inhibition [8] -4% | growth inhibition [9] -14.7% | growth inhibition [10] -13.7% | viability increase [11] -3.67% | viability [14] 108% | viability [12] 104% | inhibition [13] 1.97%
93.2%: viability [5, 15]
